# Sampled rows, rich in hits. Any-hit rate of the full collection: about 28%.
# hDAT+cocaine: modulates human dopamine transporter uptake under cocaine. 110,000 compounds, 1.3% hits. Q01959. B-score at 10 µM. AID 449768. LLC-PK1 hDAT cells, [14C]-dopamine uptake with cocaine IC80; actives deviate in either direction;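 active means Z score or B-score, a plate-position-corrected score, falls beyond the plate's 99.7% confidence bounds, in either direction; inactive means both scores lie inside the 99.7% bounds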;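 further: scored against the spread of the other compound wells on the same plate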
# Target sequence (Q01959 whole entry, looked up): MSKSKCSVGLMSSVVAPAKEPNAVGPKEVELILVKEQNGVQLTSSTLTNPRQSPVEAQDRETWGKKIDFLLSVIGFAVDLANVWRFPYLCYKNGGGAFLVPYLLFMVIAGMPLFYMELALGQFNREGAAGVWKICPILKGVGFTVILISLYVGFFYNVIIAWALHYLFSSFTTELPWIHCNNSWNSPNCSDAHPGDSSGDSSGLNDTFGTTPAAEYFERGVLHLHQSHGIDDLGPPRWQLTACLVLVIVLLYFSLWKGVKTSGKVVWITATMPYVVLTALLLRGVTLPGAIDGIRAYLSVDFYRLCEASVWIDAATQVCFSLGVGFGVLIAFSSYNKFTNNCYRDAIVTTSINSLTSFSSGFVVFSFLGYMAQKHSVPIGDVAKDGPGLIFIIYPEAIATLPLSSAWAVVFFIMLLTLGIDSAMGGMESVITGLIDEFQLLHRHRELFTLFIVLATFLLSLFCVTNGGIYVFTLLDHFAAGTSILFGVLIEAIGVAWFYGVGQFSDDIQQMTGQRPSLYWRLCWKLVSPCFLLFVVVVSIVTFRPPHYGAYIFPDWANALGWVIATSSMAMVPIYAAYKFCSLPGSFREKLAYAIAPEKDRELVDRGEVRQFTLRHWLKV
# D1 allo mod: allosterically modulates the human D1 dopamine receptor | 58,000 compounds, 5.9% hits | B-score at 10 µM | HEK293 D1, CRE-luciferase, dopamine EC30 potentiation; actives deviate in either direction;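 active means luminescence count or its row- and column-corrected plate score outside the 99.7% band of the plate's sample wells, on either side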
# CYP2C9 inhib: human CYP2C9 inhibition; P11712; CYP2C9 Supersomes, luciferin-H conversion, luminescence; inhibition, % at 5 µM; 96,000 compounds, 20% hits;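 active means blocking of liver enzyme CYP2C9 beyond about 50% at 5 µM, limit read from the data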
# CYP2C19 inhib: human CYP2C19 inhibition | CYP2C19 Supersomes, luciferin-H EGE luminescence, 30 min | inhibition, % at 5 µM | 96,000 compounds, 21% hits | AID 778;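 active means CYP2C19 inhibition above a set limit at 5 µM in the primary screen, cut at about 50% in these data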;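 further: plate controls were negative control wells for no effect and 2.5 mM tranylcypromine positive control for full effect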
# CYP2C9 activ: increases human cytochrome P450 2C9 activity; recombinant CYP2C9, luciferin-H conversion, luminescence; active compounds read high; factor 1 = untreated enzyme, 0 = blocked; 96,000 compounds, 1.4% hits; P11712; activation factor at 5 µM;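 active means activation factor of 2 or more for CYP2C9 at a 5 µM dose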;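 further: 0 = sulfaphenazole-blocked wells and 1 = vehicle-only wells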
# CYP2C19 act: activators of human cytochrome P450 2C19; AID 1025; 96,000 tested, under 10 active; activation factor at 5 µM; P33261; recombinant CYP2C19, luciferin-H EGE luminescence; active compounds read high; 0 = fully inhibited enzyme, 1 = untreated enzyme;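 active means activation factor of at least 2 at 5 µM in the primary screen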;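 further: 0 = wells with 2.5 mM tranylcypromine and 1 = vehicle-only wells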
# * = called active by the depositor; nt = not tested or not shown.
SMILES,hDAT+cocaine,D1 allo mod,CYP2C9 inhib,CYP2C19 inhib,CYP2C9 activ,CYP2C19 act
COn1cnnc1-c1ccccc1,-0.37,0.22,5,25,0.9,0.7
COc1ccccc1CC(=O)NCc1ccc2c(c1)OCO2,-0.9,-0.78,4,90*,1,0.1
COc1ccccc1C(c1nnnn1C1CCCC1)N1CCN2CCCC2C1 (stereo not drawn),0.013,nt,85*,43,0.1,0.6
COC(=O)c1ccccc1OC(=O)c1ccc(Br)o1,0.14,-0.033,16,76*,0.8,0.2
CN(C)CCNc1oc(COc2ccc(Cl)cc2)nc1C#N,0.4,-1,13,27,0.9,0.7
CCOC(=O)/C=C1\SCC(=O)N1CC(=O)Nc1ccccc1OC(F)F,-0.014,0.047,38,96*,0.6,0
C=CC1=C2C=C(C3CC3)N(C3CC3)C=C2C(=O)C(C)(OC(=O)c2ccco2)C1=O (stereo not drawn),-0.9,nt,nt,nt,nt,nt
COC(=O)C1NC(=O)N2C(C(=O)OC)C(C)(C)S[C@H]12 (stereo partly drawn),-0.35,nt,nt,nt,nt,nt
Nc1cc(N)nc(SCCOc2ccccc2)n1,-0.55,0.39,-44,7,1.4,0.9
CC1CC(NC(=O)CCn2c(=O)oc3ccccc32)CC(C)(C)C1 (stereo not drawn),0.11,0.2,12,20,0.9,0.8
Cc1ccc2c(CC(=O)O)coc2c1C,1,0.088,6,5,0.9,0.9
CCn1c(-c2cccnc2Cl)nc2cc(Cl)c(Cl)cc21,-1.5,nt,67*,50,0.3,0.5
CCOC(=O)C1CCN(C(=O)c2oc3ccc(S(=O)(=O)N4CC(C)CC(C)C4)cc3c2C)CC1 (stereo not drawn),0.65,nt,35,35,0.7,0.7
COc1ccc(NC(=O)Nc2cc(C)ccc2OC(F)F)c(OC)c1,0.47,-0.5,30,33,0.7,0.7
CCOc1ccc(OCC)c(NC(=O)C2CCCN(c3nc(C)cc(C)n3)C2)c1 (stereo not drawn),-0.38,1.4,76*,73*,0.2,0.3
CC(=O)c1c(NCCc2ccccc2)cc(C)oc1=O,-0.72,0.19,33,57*,0.7,0.4
O=C(O)C(Cc1cc2ccccc2[nH]1)N1C(=O)C2CC=C(Cl)CC2C1=O (stereo not drawn),0.042,0.43,nt,nt,nt,nt
Cc1cccc(OCC(=O)NCc2ccncc2)c1C,-0.13,-0.11,55*,74*,0.4,0.3
O=C(C1=C[C@@H](c2ccc3c(c2)OCO3)C[C@@H](OCCCCO)O1)N1CCN(Cc2ccc3c(c2)OCO3)CC1,1.1,nt,nt,nt,nt,nt
CSc1ccc(S(=O)(=O)Nc2c(C)cccc2C)cc1,-0.14,-0.0018,16,40,0.8,0.6
Cc1cc(NC(=O)C(C)C)ncc1NC(=O)c1cccc(F)c1,0.97,0.14,18,11,0.8,0.9
C=CCn1cc(C(=O)NCC2CCCO2)c(=O)c2cc(S(=O)(=O)N3CCCCCC3)ccc21 (stereo not drawn),1,-1.2,55*,7,0.5,0.9
Cc1cc2c(ccc3[nH]onc32)n1,-0.65,-0.3,-25,26,1.2,0.7
Cn1nc(C(F)(F)F)c(/C=N/OC(=O)c2ccccc2)c1Cl,-0.6,nt,29,-3,0.7,1
COc1ccc(S(=O)(=O)N2Cc3ccccc3CC2C(=O)Nc2nccs2)cc1 (stereo not drawn),-1.7,nt,nt,93*,nt,0.1
SMILES,hDAT+cocaine,D1 allo mod,CYP2C9 inhib,CYP2C19 inhib,CYP2C9 activ,CYP2C19 act
CC1=CC(=C2C(=O)c3ccccc3C2=O)C=C(C)N1Cc1ccco1,nt,-1.3,68*,51*,0.3,0.5
COC(=O)c1cn(-c2ccc(Cl)cc2)c(=O)c2ccccc12,0.59,nt,74*,69*,0.3,0.3
Cc1ccc(NC(=S)NNC(=O)c2cn(C)nc2C)cc1,-1.1,nt,4,-1,1,1
C#CCO[C@@H]1C[C@H](n2cnc3c(NC(=O)c4ccccc4)ncnc32)O[C@@H]1CO,-0.49,nt,nt,nt,nt,nt
COC(=O)c1ccccc1NC(=O)c1cccc(NC(=O)c2ccc(Br)o2)c1C,-0.021,0.015,14,35,0.9,0.6
CCOC(=O)c1nnc(-c2ccccc2)nc1NCc1ccc(Cl)cc1,0.93,nt,48,14,0.5,0.9
COCCNC(=O)c1cc(-c2ccc(Cl)c(Cl)c2)on1,-0.0062,0.59,-4,-16,1,1.2
CCOc1ccc(OCC)c(-c2c(=O)n(OCc3ccccc3Br)c3ccccc3[n+]2[O-])c1,0.12,nt,38,74*,0.6,0.3
CCOC(=O)c1ccc(NC(=O)c2cn(-c3ccccc3)nc2-c2ccncc2)cc1,-0.96,nt,31,15,0.7,0.8
CCOc1cc(C=O)ccc1OCCCN1C(=O)NC(C)(C)C1=O,0.7,nt,31,68*,0.7,0.3
Cc1cc(C(=O)CSc2nnc(-c3ccc(F)cc3)o2)c(C)n1CC1COc2ccccc2O1 (stereo not drawn),0.015,nt,54*,45,0.5,0.5
Cc1ccc2c(c1)[nH]c1c(N3CCN(Cc4ccccc4)CC3)ncnc12,1.1,-3.9,65*,36,0.4,0.6
Cc1ccc(-c2csc(NC(=O)CSc3nc(C)cc(=O)[nH]3)n2)cc1,2.3*,nt,82*,27,0.2,0.7
O=C1c2ccccc2C(=O)N1CCCCSc1nnnn1-c1ccccc1,1.3,1.6,51*,48,0.5,0.5
O=C(O)CCc1ccc(-c2ccccc2)n1Cc1ccco1,1.4,0.65,47,63*,0.5,0.4
Cc1nc(SCC(=O)Nc2ccc(F)cc2)c2oc3ccccc3c2n1,0.0093,1.5,84*,40,0.2,0.6
CCc1ccc(-c2nnn(CCC(=O)OC)n2)cc1,-0.36,-1.3,-14,14,1.1,0.9
CCCc1[nH]nc2c1C(c1cc(OC)cc(OC)c1)C(C#N)=C(N)O2 (stereo not drawn),-0.39,nt,31,34,0.7,0.7
C/C(N)=C(/C#N)C(=O)COC(=O)CCS(=O)(=O)c1ccccc1,-0.37,nt,5,27,0.9,0.7
O=C(c1cccc2c1C(=O)N(Cc1cccnc1)C2)N1CCN(c2ccccc2)CC1,0.54,0.36,0,23,1,0.8
O=C(O)c1ccc(O)c(O)c1,-0.49,nt,nt,nt,nt,nt
COc1ccc(CCNc2oc(COc3ccccc3F)nc2C#N)cc1OC,0.95,-3.2,91*,96*,0.1,0
Cc1cccc(OCc2nc(-c3nonc3N)no2)c1C,-0.83,-5.1,28,66*,0.7,0.3
COc1cc(NC(=O)CN(c2ccc(C)cc2)S(=O)(=O)c2c(C)n[nH]c2C)cc(OC)c1,-0.15,1.1,84*,82*,0.2,0.2
O=c1c2nnn(Cc3ccccc3)c2ncn1-c1ccccc1,0.51,-0.017,-38,-1,1.4,1
O=C(NC1CCCCC1)NC1CC2CCCC(C1)N2C1CCCC1 (stereo not drawn),0.31,nt,nt,nt,nt,nt
CCCCC(=O)Nc1cc(NC(=O)CCCC)cc(C(=O)O)c1,-0.043,-4.2*,1,12,1,0.9

# Screening results: PubChem BioAssay, several laboratories
